L3MBTL1 inh: qHTS Assay for the Inhibitors of L3MBTL1. Potency, µM (series often up to 57.1 µM), for the others: at the top dose activity, negative = inhibition, most hits filed as inhibitors. AlphaScreen L3MBTL1–H3K9me1 peptide binding. 230,000 compounds, 0.66% hits. Lethal(3)malignant brain tumor-like protein 1 (Homo sapiens), Q9Y468; further: on the % scale 0 is the no-effect control and ±100 the full control effect; nearly all actives have a fitted effect of over 60% in size
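Read-out is AlphaScreen signal from streptavidin donor and nickel chelate acceptor beads (10 ug/mL final each) bridging L3MBTL1 (50 nM) and biotinylated K9-monomethylated H3(1-15) peptide (75 nM), after 30 min compound exposure at room temperature.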
HP1b chromo inh: HTS for Inhibitors of HP1-beta Chromodomain Interactions with Methylated Histone Tails | AlphaScreen HP1-beta / biotin-H3K9me3 peptide binding | Potency, µM (titrated, usually from 114 µM), inactives show top-dose activity change, negative = inhibition, hits mostly inhibitors | 390,000 compounds, 0.56% hits | AID 540317, 2011; further: nearly all actives have a fitted effect of over 70% in size
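HP1-beta protein (50 nM final) preincubated 30 min at room temperature with biotinylated H3(1-18)K9me3 peptide (50 nM) in PBS pH 7.4, 0.01% Tween-20, then compound added for 30 min. AlphaScreen streptavidin donor/nickel chelate acceptor beads (10 ug/mL final), 30 min dark, luminescence read.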
BAZ2B inh: qHTS Assay for Inhibitors of BAZ2B; Bromodomain adjacent to zinc finger domain protein 2B (Homo sapiens), Q9UIF8; AlphaScreen BAZ2B-H3K14Ac peptide displacement; Potency, µM (highest dose often 114 µM), inactives show at the top dose activity change, negative = inhibition, most hits filed as inhibitors; 360,000 compounds, 4.4% hits; AID 504333, 2011; further: on the % scale 0 is the no-effect control and ±100 the full control effect; nearly all actives have a fitted effect of over 60% in size
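AlphaScreen displacement of biotin-H3(5-23)K14Ac peptide (50 nM final) from BAZ2B (50 nM final) in PBS pH 7.4, 0.01% Tween-20; complex preformed 30 min RT, then compounds (top 110 uM) 30 min RT, beads 20 min dark.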
GLS inh: qHTS for Inhibitors of Glutaminase (GLS); Potency, µM (highest dose often 45.5 µM), for inactives: at the highest dose activity change, negative = inhibition, usual class: inhibitors; 410,000 compounds, 0.21% hits; GLS enzymatic activity, qHTS titration; Glutaminase kidney isoform, mitochondrial (Homo sapiens), O94925; AID 624170, 2012; further: on the % scale 0 is the no-effect control and ±100 the full control effect
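Read-out is an Amplex red fluorescence increase coupled through glutamate oxidase and HRP, measured before and after 30 min room-temperature incubation. hKGA is in 45 mM KH2PO4 (pH 8.2) with 0.02% Tween-20; glutamine added as 1mM solution.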
JMJD2A Tudor: qHTS Assay for Inhibitors of JMJD2A-Tudor Domain | 390,000 compounds, 4.4% hits | AlphaScreen JMJD2A-Tudor / H3K4me3 peptide binding | Potency, µM (series often up to 114 µM), without a hit: at the highest dose activity change, negative = inhibition, usual class: inhibitors | Lysine-specific demethylase 4A (Homo sapiens), O75164 | AID 504339, 2011; further: on the % scale 0 is the no-effect control and ±100 the full control effect; nearly all actives have a fitted effect of over 50% in size
G9a inh: qHTS Assay for Inhibitors of Histone Lysine Methyltransferase G9a | Histone-lysine N-methyltransferase EHMT2 (Homo sapiens), Q96KQ7 | G9a H3K9 monomethylation, AlphaScreen, 2 h | Potency, µM (series often up to 102 µM), without a hit: at the highest dose activity, negative = inhibition, actives largely listed as inhibitors | 350,000 compounds, 8.8% hits; further: on the % scale 0 is the no-effect control and ±100 the full control effect; nearly all actives have a fitted effect of over 75% in size
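Methyltransferase reactions run at room temperature for 2 h (20 nM enzyme, 500 nM biotin-H3K9 peptide, 20 uM SAM) after a 15 min compound preincubation; product detected by AlphaScreen beads and anti-H3K9me1 antibody.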
An asterisk follows results filed as active; ? = inconclusive; . = no result shown; [ ] = another dose, or the depositor's remark. Most compounds without a hit are left out; they make up all but 10% or so of the library. The call rests on the fitted dose curve; in most records, active means well fitted curve in the direction sought with a large enough effect; inconclusive means small, poorly fitted or top-dose-only effect, or another doubt; inactive means no such curve, though single readings can be large; an effect the other way counts as inactive or inconclusive. Potency means the concentration at half of the fitted maximal effect.

SMILES | L3MBTL1 inh | HP1b chromo inh | BAZ2B inh | GLS inh | JMJD2A Tudor | G9a inh
COc1ccccc1OCC(=O)N1CCN(S(=O)(=O)c2ccc(Cl)cc2)CC1 | -2% | 25% | 9% | 1% | 3% | 45µM*
CC1=C(C(=O)OC2CCCC2)C(c2ccccc2Cl)CC(=O)N1 (stereo not given) | . | 16% | -3% | 5% | 0% | 4%[59 µM]
CC(=O)N/C(=C\c1ccc2c(c1)OCO2)C(=O)NC(C(=O)O)c1ccccc1 (stereo not given) | . | 8% | -18% | -4% | -11% | 89µM*
Cc1cccc(C(=O)NC(=O)Nc2ccc(-n3nc(C(F)(F)F)cc3C(F)(F)F)cc2)c1 | . | 14% | -14% | -1% | -29% | 1%[59 µM]
COc1ccc(C)cc1NC(=O)CC1NCCNC1=O (stereo not given) | . | 20% | -5% | 12% | -10% | 11%[59 µM]
Cc1ccc(-c2nnc(N3CCN(C(=O)c4cccs4)CC3)c3ccccc23)cc1 | 1% | 22% | -24% | 20µM* | -34% | ?
COc1ccc(Cl)cc1NC(=O)c1c(NCc2ccc(C)o2)sc2c1CCCC2 | . | -3% | ? | -23% | ? | ?
Cc1ccc2c(CC(=O)N(Cc3ccc(Cl)cc3)Cc3ccco3)coc2c1 | . | 47% | -5% | -11% | 11% | -16%[59 µM]
Cc1cc2[nH]c3c4ccccc4nc(C)c3c2cc1C | . | 3% | . | -9% | ? | .
CC(=O)c1ccc(N2CCN(S(=O)(=O)c3ccc(-c4coc(C)n4)cc3)CC2)cc1 | . | 29%[57 µM] | -17% | -6% | -23% | 0%[59 µM]
Cc1cccc(CSc2nnc(-c3ccccn3)n2N)c1 | -25% | 25% | 35µM* | 0% | 50µM* | 14µM*
CCn1c(=O)n(CC)c2cc(N3CCCC3)c(NC(=O)c3cccc(C)c3)cc21 | . | -6% | 50µM* | -1% | ? | 28µM*
CCOc1ccc(C=NNc2ccc(S(=O)(=O)Nc3ccccc3C(=O)O)cc2[N+](=O)[O-])cc1OC | ? | ? | . | -14% | 20µM* | .
CC(Oc1ccccc1)C(=O)Nc1nnc2n1CCS2 (stereo not given) | . | -5%[57 µM] | 20µM* | -8% | 28µM* | 1.6µM*
COc1ccc(N(CC(=O)NCc2ccc3c(c2)OCO3)S(=O)(=O)c2c(C)nn(C)c2C)cc1 | . | 24% | 7% | -1% | -4% | 79µM*
CCOC(=O)c1ccc(NC(=S)N2CCSC2c2ccc(OC)cc2)cc1 (stereo not given) | -2% | 44% | 9% | 2% | -4% | ?
Nc1nc(-c2ccco2)nn1S(=O)(=O)c1ccccc1 | -2% | 25% | -18% | -11% | 8% | -9%
Cc1cc2c(cc1NC(=O)c1ccccc1C)n(C)c(=O)c(=O)n2C | . | -16% | -3% | 0% | -16% | -5%[59 µM]
O=C(CN1CCc2ccccc21)NCc1ccccc1Cl | -8% | -9% | -37% | 22% | ? | 71µM*
COc1cc(C(CCN2CCCC2)c2c(OC)cc(OC)c3c2OC(=O)CC3c2ccc(N(C)C)cc2)cc(OC)c1OC (stereo not given) | . | ? | . | . | 28µM* | .
Nc1cc(Cl)ccc1N1CCCC1 | 8% | -16% | ? | 0% | ? | 14µM*
Cc1ccc(/C=C/C(=O)NCCc2c[nH]c3ccccc23)o1 | -21% | ? | . | 7% | -32% | 45µM*
COc1ccc(NC(=O)N/C=C/c2ccco2)cc1 | ? | -17% | ? | 5% | ? | 10µM*
